# Measured values: paper PMC5540273 (PLoS ONE, 2017)
# System: RIOK3
# Details: concentration: 1 μM, replicates: in singlicate; n = 1
# 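Further: KINOMEscan kinase panel screen.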
row,SMILES,%Inh [%]
1,COc1ccc(Nc2nccc(N3CCC(NC(=O)C(C)c4ccc(Cl)cc4)CC3)n2)cc1 (stereo not drawn) [GSK1379812],31
2,CC(=O)c1c(C)c2cnc(Nc3ccc(N4CCNCC4)cn3)nc2n(C2CCCC2)c1=O,0
3,Nc1nccc(-c2c(-c3ccc(F)cc3)ncn2C2CCN(Cc3ccccc3)CC2)n1 [SB-219980],0
4,Fc1ccc(-c2nc3n(c2-c2ccncc2)CCS3)cc1 [GI98581],14
5,COc1cccc(CNC(=O)NC2CCN(c3ccnc(Nc4ccc(F)cc4)n3)C2)c1 (stereo not drawn) [GSK1379723],0
6,c1ccc(-c2ccnc3[nH]ccc23)cc1 [SB-693578],0
7,Cc1ccc(NC(=O)c2ccc(Cl)cc2)cc1-c1ccc(C(=O)Nc2ccncc2)cc1 [GSK1398467],8
8,CNCc1ccc2nc(NC(=O)c3ccc(C(C)(C)C)cc3)cn2c1,25
9,COc1ccc(-c2coc3ccc(-c4nnc(C)o4)cc23)cc1,0
10,O=C(Nc1n[nH]c2nc(-c3ccco3)c(Br)cc12)C1CCN(Cc2ccccc2)C1.O=C(O)[C@H](O)[C@@H](O)C(=O)O (stereo not drawn) [SB-742034],0
11,Cc1c(Cn2c(C)c(C)n3c(=O)cc(N4CCOCC4)nc23)cccc1C(F)(F)F [GSK2328680],0
12,COC(=O)C(NC(=O)NC1CCN(c2ccnc(Nc3ccc(F)cc3)n2)C1)c1ccccc1 (stereo not drawn) [GSK1379712],3
13,Cc1ccc(NC(=O)Nc2ccc(Cl)cc2)cc1-c1ccc(C(=O)Nc2ccncc2)cc1 [GSK1398472],31
14,Cc1ccc(-c2nc(Nc3ccncc3)c3ccccc3n2)s1 [GSK189015],23
15,CC(C)c1cc(-c2ccc3c(N)n[nH]c3c2)nc(N)n1 [GSK2250882],82
16,CC(=O)c1cccc(NC(=O)NC2CCN(c3ccnc(Nc4ccc(F)cc4)n3)C2)c1 (stereo not drawn) [GSK1379710],33
17,Cc1ccccc1Cn1ccn2c(=O)cc(N3CCOCC3)nc12 [GSK2269905],0
18,CNc1nc(-c2ccc3c(N)n[nH]c3c2)cc(N2C[C@@H](C(=O)Nc3ccccc3)CC[C@H]2C)n1 [GSK2298859],38

row,SMILES,%Inh [%]
1,Fc1ccc(-c2nc[nH]c2-c2ccncc2)cc1 [SB-217360],0
2,Cc1cccc2c(-c3ccncn3)c(-c3ccc(F)cc3)nn12 [GW515532],5
3,COc1ccc(Nc2nccc(NCCNC(=O)Nc3cc(C)ccc3C)n2)cc1 [GSK1379899],24
4,CS(=O)(=O)CCNCc1nc(-c2ccc3ncnc(Nc4ccc(OCc5ccccc5)c(Cl)c4)c3c2)cs1.Cl [GW582764],0
5,NS(=O)(=O)c1cccc(N/C=C2\C(=O)Nc3ccc(S(=O)(=O)Cc4c(Cl)cccc4Cl)cc32)c1 [GSK398099],19
6,CC(=O)c1c(C)c2cnc(Nc3ccn(C)n3)nc2n(C2CCCC2)c1=O,0
7,Cn1cncc1-c1cc2c(Nc3ccc(OCc4ccccc4)cc3)ncnc2cn1 [GW281179],6
8,COc1ccc(CSc2nnc(-c3ccc4c(c3)CCO4)o2)cc1,21
9,CN1c2ccc(-c3ccc(C(N)=O)cc3)cc2-c2[nH]ncc2S1(=O)=O,29
10,CC(C)c1ccc(O)cc1Nc1ccnc2ccc(C(F)(F)F)cc12 [GW482059],0
11,O=C(Nc1n[nH]c2nc(-c3cccs3)c(Br)cc12)C1CCCC1 [SB-743341],11
12,CS(=O)(=O)CCNCc1nc(-c2ccc3ncnc(Nc4ccc5c(cnn5Cc5ccccc5)c4)c3c2)cs1.Cl.Cl [GW569716],0
13,Cl.Cl.Cl.N#Cc1ccc(CCNc2nccc(-c3cccc(CN4CCNCC4)c3)n2)cc1 [GSK2137462],37
14,Fc1ccc(-c2nn3cccc(F)c3c2-c2ccncc2)cc1 [GW475620],39
15,COc1ccc(CSc2nnc(-c3ccc4ncsc4c3)o2)cc1C(F)(F)F,22
16,Cc1ccc(NC(=O)Nc2ccccc2F)cc1-c1ccc(C(=O)Nc2ccncc2)cc1 [GSK1398477],6
17,O=C1NC(=O)C(c2ccc(Cl)cc2)=C1Nc1cccc(Cl)c1 [SB-317651],22
18,CNc1nc(-c2ccc3c(N)n[nH]c3c2)cc(N2C[C@@H](C(=O)NC3CCCCC3)OC[C@H]2C)n1 [GSK2375584],35

# System: RIPK1
# Details: concentration: 1 μM, replicates: in singlicate; n = 1
row,SMILES,%Inh [%]
1,COc1ccc(Nc2nccc(N3CCC(NC(=O)C(C)c4ccc(Cl)cc4)CC3)n2)cc1 (stereo not drawn) [GSK1379812],22
2,CC(=O)c1c(C)c2cnc(Nc3ccc(N4CCNCC4)cn3)nc2n(C2CCCC2)c1=O,0
3,Nc1nccc(-c2c(-c3ccc(F)cc3)ncn2C2CCN(Cc3ccccc3)CC2)n1 [SB-219980],0
4,Fc1ccc(-c2nc3n(c2-c2ccncc2)CCS3)cc1 [GI98581],0
5,COc1cccc(CNC(=O)NC2CCN(c3ccnc(Nc4ccc(F)cc4)n3)C2)c1 (stereo not drawn) [GSK1379723],0
6,c1ccc(-c2ccnc3[nH]ccc23)cc1 [SB-693578],0
7,Cc1ccc(NC(=O)c2ccc(Cl)cc2)cc1-c1ccc(C(=O)Nc2ccncc2)cc1 [GSK1398467],0
8,CNCc1ccc2nc(NC(=O)c3ccc(C(C)(C)C)cc3)cn2c1,2
9,COc1ccc(-c2coc3ccc(-c4nnc(C)o4)cc23)cc1,0
10,O=C(Nc1n[nH]c2nc(-c3ccco3)c(Br)cc12)C1CCN(Cc2ccccc2)C1.O=C(O)[C@H](O)[C@@H](O)C(=O)O (stereo not drawn) [SB-742034],0
11,Cc1c(Cn2c(C)c(C)n3c(=O)cc(N4CCOCC4)nc23)cccc1C(F)(F)F [GSK2328680],17
12,COC(=O)C(NC(=O)NC1CCN(c2ccnc(Nc3ccc(F)cc3)n2)C1)c1ccccc1 (stereo not drawn) [GSK1379712],20
13,Cc1ccc(NC(=O)Nc2ccc(Cl)cc2)cc1-c1ccc(C(=O)Nc2ccncc2)cc1 [GSK1398472],0
14,Cc1ccc(-c2nc(Nc3ccncc3)c3ccccc3n2)s1 [GSK189015],0
15,CC(C)c1cc(-c2ccc3c(N)n[nH]c3c2)nc(N)n1 [GSK2250882],0
16,CC(=O)c1cccc(NC(=O)NC2CCN(c3ccnc(Nc4ccc(F)cc4)n3)C2)c1 (stereo not drawn) [GSK1379710],29
17,Cc1ccccc1Cn1ccn2c(=O)cc(N3CCOCC3)nc12 [GSK2269905],0
18,CNc1nc(-c2ccc3c(N)n[nH]c3c2)cc(N2C[C@@H](C(=O)Nc3ccccc3)CC[C@H]2C)n1 [GSK2298859],1

row,SMILES,%Inh [%]
1,Fc1ccc(-c2nc[nH]c2-c2ccncc2)cc1 [SB-217360],0
2,Cc1cccc2c(-c3ccncn3)c(-c3ccc(F)cc3)nn12 [GW515532],1
3,COc1ccc(Nc2nccc(NCCNC(=O)Nc3cc(C)ccc3C)n2)cc1 [GSK1379899],4
4,CS(=O)(=O)CCNCc1nc(-c2ccc3ncnc(Nc4ccc(OCc5ccccc5)c(Cl)c4)c3c2)cs1.Cl [GW582764],0
5,NS(=O)(=O)c1cccc(N/C=C2\C(=O)Nc3ccc(S(=O)(=O)Cc4c(Cl)cccc4Cl)cc32)c1 [GSK398099],0
6,CC(=O)c1c(C)c2cnc(Nc3ccn(C)n3)nc2n(C2CCCC2)c1=O,2
7,Cn1cncc1-c1cc2c(Nc3ccc(OCc4ccccc4)cc3)ncnc2cn1 [GW281179],0
8,COc1ccc(CSc2nnc(-c3ccc4c(c3)CCO4)o2)cc1,0
9,CN1c2ccc(-c3ccc(C(N)=O)cc3)cc2-c2[nH]ncc2S1(=O)=O,0
10,CC(C)c1ccc(O)cc1Nc1ccnc2ccc(C(F)(F)F)cc12 [GW482059],3
11,O=C(Nc1n[nH]c2nc(-c3cccs3)c(Br)cc12)C1CCCC1 [SB-743341],25
12,CS(=O)(=O)CCNCc1nc(-c2ccc3ncnc(Nc4ccc5c(cnn5Cc5ccccc5)c4)c3c2)cs1.Cl.Cl [GW569716],0
13,Cl.Cl.Cl.N#Cc1ccc(CCNc2nccc(-c3cccc(CN4CCNCC4)c3)n2)cc1 [GSK2137462],34
14,Fc1ccc(-c2nn3cccc(F)c3c2-c2ccncc2)cc1 [GW475620],0
15,COc1ccc(CSc2nnc(-c3ccc4ncsc4c3)o2)cc1C(F)(F)F,0
16,Cc1ccc(NC(=O)Nc2ccccc2F)cc1-c1ccc(C(=O)Nc2ccncc2)cc1 [GSK1398477],15
17,O=C1NC(=O)C(c2ccc(Cl)cc2)=C1Nc1cccc(Cl)c1 [SB-317651],0
18,CNc1nc(-c2ccc3c(N)n[nH]c3c2)cc(N2C[C@@H](C(=O)NC3CCCCC3)OC[C@H]2C)n1 [GSK2375584],10
